Reference: PubChem BioAssay (EPA / NIEHS)
Records with an inconclusive call do not appear. Activity calls are given as the source filed them. The calls were made as follows, unless noted: active = hit-call score of the fitted dose curve at least 0.9, where 1 is the maximum; inconclusive = response in the unintended direction; inactive = score below 0.9.

Key:
[1] = CCTE_Shafer_MEA_acute_cross_correlation_area: CCTE's Neural Acute Assay for Area of Cross Correlation, Shafer Lab (AID 2284024; active = hit-call score of the fitted dose curve at least 0.9, where 1 is the maximum; inactive = score below 0.9;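 also: rat primary cortical neuron networks on 48-well MEA at DIV 13 or 15 with 40 min exposure; area under pooled inter-electrode spike cross-correlation near zero lag as percent change from own baseline; curves fitted for loss of cross-correlation area so actives lower synchrony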)
Summary of the method: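 Rat cortical cultures, DIV 13/15, MEA; spikes detected at 8x rms noise (300-5000 Hz band-pass). Compound 0.03-40 uM, ≥3 wells each. Readout: % change in pooled inter-electrode cross-correlation area vs own baseline; DMSO negative control.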

[2] = CCTE_Shafer_MEA_acute_cross_correlation_HWHM: CCTE's Neural Acute Assay for Cross Correlation at Half Width at Half Maximum, Shafer Lab (AID 2284026; active = hit-call score of the fitted dose curve at least 0.9, where 1 is the maximum; inactive = score below 0.9;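 also: spontaneous network firing of rat primary cortical neurons on multiwell microelectrode arrays; percent change per well from pre-dose baseline in spike cross-correlogram half width; hits are a decrease in cross-correlogram half width relative to DMSO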)
Summary of the method: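 Read-out: half width at half maximum of action-potential cross-correlogram, percent change versus pre-treatment baseline, fitted in loss direction against DMSO. Rat cortical cultures, DIV 13 or 15, dosed 0.03-40 uM, 40-min recordings at 37 C.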

[3] = CCTE_Shafer_MEA_acute_synchrony_index: CCTE's Neural Acute Assay for Synchrony, Shafer Lab (AID 2284027; active = hit-call score of the fitted dose curve at least 0.9, where 1 is the maximum; inactive = score below 0.9;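 also: network synchrony index of spontaneous spiking in primary rat cortical neurons on MEAs; fitted for loss of signal so actives lower synchrony relative to DMSO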)
Summary of the method: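 Plates equilibrated 20 min at 37 C, baseline recorded 40 min, compound (0.03-40 uM) added, then 40 min more recorded. Cells: primary rat cortical neurons, DIV 13 or 15. Per-well synchrony index change analysed in negative direction against DMSO.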

[4] = molecular target: Estrogen receptor (Homo sapiens) (UniProt P03372); assay: CCTE_Deisenroth_AIME_384WELL_LUC_Active: CCTE's 384-well Estrogen Receptor Transactivation Assay with AIME metabolic competence (ERTA luciferase; metabolism positive), Deisenroth Lab (AID 2284030)
Summary of the method: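 Readout: bioluminescent luciferase induction in VM7Luc4E2 cells 24 hour after receiving medium from a 2 h rat hepatic S9 (induced, alginate microsphere) metabolism step. Concentrations 0.002 - 200 uM; activity scaled to 17beta-estradiol positive control.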

[5] = CCTE_Deisenroth_AIME_384WELL_CTox_Active: Cytotoxicity Assessment (CTOX) in CCTE's 384-well Estrogen Receptor Transactivation Assay with AIME metabolic competence (metabolism positive), Deisenroth Lab (AID 2284037);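 also: chemicals first conditioned 2 h by alginate-bound induced rat liver S9 before cells; activity means signal loss indicating cell death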
Summary of the method: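 VM7Luc4E2 breast cells received medium pre-incubated 2 h with chemical over alginate microspheres holding induced male Sprague Dawley rat liver S9; viability read 24 h later by protease-substrate fluorescence. Loss of signal, bidirectional fit, 0.002–200 uM.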

[6] = molecular target: Estrogen receptor (Homo sapiens) (UniProt P03372); assay: CCTE_Deisenroth_AIME_384WELL_LUC_Inactive: CCTE's 384-well Estrogen Receptor Transactivation Assay without AIME metabolic competence (ERTA luciferase; metabolism negative), Deisenroth Lab (AID 2284038);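 also: hits raise estrogen receptor luciferase signal so potencies reflect agonists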
Summary of the method: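 VM7Luc4E2 ER transactivation, luciferase bioluminescence after 24 h, using medium pre-incubated 2 h with S9-free alginate microspheres. Concentrations 0.002–200 uM; gain of signal fitted relative to 17beta-estradiol.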

[7] = CCTE_Deisenroth_AIME_384WELL_CTox_Inactive: Cytotoxicity Assessment (CTOX) in CCTE's 384-well Estrogen Receptor Transactivation Assay without AIME metabolic competence (metabolism negative), Deisenroth Lab (AID 2284039);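 also: cell viability via live-cell protease substrate cleaved to fluorescent probe; cells exposed 24 h to medium preincubated 2 h with alginate-water beads without S9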
Summary of the method: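 VM7Luc4E2 human breast cells received conditioned medium from a 2 h incubation of chemical with alginate-water microspheres (no S9), then were exposed 24 h. Viability was read as protease-substrate cleavage to a fluorescent probe; loss of signal was fitted bidirectionally over 0.002–200 uM.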

[8] = molecular target: Estrogen receptor (Homo sapiens) (UniProt P03372); assay: CCTE_Deisenroth_AIME_384WELL_LUC_Shift: CCTE's 384-well Estrogen Receptor Transactivation Assay with AIME metabolic competence data shift (ERTA luciferase; difference in metabolism positive and negative), Deisenroth Lab (AID 2284041; active = hit-call score of the fitted dose curve at least 0.9, where 1 is the maximum; inactive = score below 0.9;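 also: shift is response with S9 minus without S9 so positive means metabolism raised ER signal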)
Summary of the method: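 Here, parent compounds undergo 2 h phase I metabolism by PB/BNF-induced rat S9 before 24 h transactivation in VM7Luc4E2 cells; the curve models S9-positive minus S9-negative response over a 10-point series.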

[9] = CCTE_Shafer_MEA_dev_firing_rate_mean: CCTE's Neural Network Formation Assay for Mean Firing Rate, Shafer Lab (AID 2284031; active = hit-call score of the fitted dose curve at least 0.9, where 1 is the maximum; inactive = score below 0.9)
Summary of the method: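 Steps: seed rat cortical cells (1.5 x 10^5/well) with laminin on PEI-coated MEA; dose day 0; record DIV 5/7/9/12, full media and compound exchange after DIV 5 and 9 recordings; compute well-mean firing rate AUC.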

[10] = CCTE_Shafer_MEA_dev_per_burst_spike_percent: CCTE's Neural Network Formation Assay for Percent of Spikes in a Burst, Shafer Lab (AID 2284032; active = hit-call score of the fitted dose curve at least 0.9, where 1 is the maximum; inactive = score below 0.9)
Summary of the method: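 Value is trapezoidal AUC over recordings on days 5, 7, 9 and 12 of the well-mean fraction of spikes falling in single-electrode bursts; rat cortical cultures exposed continuously from plating, treatment renewed DIV 5 and 9, fitted downward against DMSO.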

[11] = CCTE_Shafer_MEA_dev_active_electrodes_number: CCTE's Neural Network Formation Assay for Number of Active Electrodes, Shafer Lab (AID 2284040)
Summary of the method: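 Counts electrodes per well firing at least 5 spikes/min, recorded on days 5, 7, 9 and 12 in rat cortical cultures dosed continuously from plating (treatment refreshed DIV 5, 9). Value is the area under the curve over recordings, fitted downward relative to DMSO.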

[12] = CCTE_Shafer_MEA_dev_burst_rate: CCTE's Neural Network Formation Assay for Burst Rate, Shafer Lab (AID 2284042; active = hit-call score of the fitted dose curve at least 0.9, where 1 is the maximum; inactive = score below 0.9)
Summary of the method: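 Rat primary cortical cultures on PEI/laminin MEA; compound from plating, re-dosed at DIV 5, 9 media change. Single-electrode bursts/recording length, well mean of active electrodes; AUC over DIV 5–12 recordings; loss-of-signal vs DMSO.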

[13] = CCTE_Shafer_MEA_dev_bursting_electrodes_number: CCTE's Neural Network Formation Assay for Number of Bursting Electrodes, Shafer Lab (AID 2284043)
Summary of the method: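 Counted: electrodes with burst rate ≥1 per 2 min in each well. Cells: primary rat cortex, 1.5 x 10^5/well, on 16-electrode MEA wells. Exposure: DIV 0–12, compound renewed DIV 5 and 9. Recording days 5, 7, 9, 12; AUC vs DMSO baseline.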

[14] = CCTE_Shafer_MEA_dev_per_burst_interspike_interval: CCTE's Neural Network Formation Assay for Burst Interspike Interval, Shafer Lab (AID 2284044; active = hit-call score of the fitted dose curve at least 0.9, where 1 is the maximum; inactive = score below 0.9)
Summary of the method: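 Readout is the average time between spikes inside single-electrode bursts, taken as a well mean across bursting electrodes. Cortical neurons from rat developed networks on MEA plates under continuous 12-day exposure; recordings on days 5, 7, 9 and 12 were integrated by trapezoidal AUC.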

[15] = CCTE_Shafer_MEA_dev_burst_duration_mean: CCTE's Neural Network Formation Assay for Mean Burst Duration, Shafer Lab (AID 2284045; active = hit-call score of the fitted dose curve at least 0.9, where 1 is the maximum; inactive = score below 0.9)
Summary of the method: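 Network-formation assay in primary rat cortical neurons; treatment spans twelve days of development. Mean burst duration per well is integrated by trapezoidal AUC and fitted in the loss-of-signal direction against DMSO baseline.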

[16] = CCTE_Shafer_MEA_dev_interburst_interval_mean: CCTE's Neural Network Formation Assay for Mean Interburst Interval, Shafer Lab (AID 2284046; active = hit-call score of the fitted dose curve at least 0.9, where 1 is the maximum; inactive = score below 0.9;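 also: well-mean interburst interval of bursting electrodes as AUC over four recording days; curve fitted for decrease in interburst interval relative to DMSO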)
Summary of the method: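 Rat cortical neurons, 1.5 x 10^5 cells/well, 48-well MEA; compound from day 0 through DIV 12, media and treatment renewed DIV 5/9. Recordings DIV 5, 7, 9, 12; well-mean interburst interval → trapezoidal AUC, loss direction vs DMSO.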

[17] = CCTE_Shafer_MEA_dev_inter_network_spike_interval_mean: CCTE's Neural Network Formation Assay for Mean Inter-network Spike Interval, Shafer Lab (AID 2284047; active = hit-call score of the fitted dose curve at least 0.9, where 1 is the maximum; inactive = score below 0.9)
Summary of the method: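 Primary rat cortical neurons on PEI-coated 48-well MEAs (16 electrodes/well) were exposed from plating day 0 to DIV 12, with dosing renewed at DIV 5 and 9. Recordings at DIV 5, 7, 9, 12 were collapsed by trapezoidal AUC, loss-of-signal fit vs DMSO.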

Measured: AC50

Chain of Estrogen receptor (Homo sapiens) (P03372 whole entry, looked up): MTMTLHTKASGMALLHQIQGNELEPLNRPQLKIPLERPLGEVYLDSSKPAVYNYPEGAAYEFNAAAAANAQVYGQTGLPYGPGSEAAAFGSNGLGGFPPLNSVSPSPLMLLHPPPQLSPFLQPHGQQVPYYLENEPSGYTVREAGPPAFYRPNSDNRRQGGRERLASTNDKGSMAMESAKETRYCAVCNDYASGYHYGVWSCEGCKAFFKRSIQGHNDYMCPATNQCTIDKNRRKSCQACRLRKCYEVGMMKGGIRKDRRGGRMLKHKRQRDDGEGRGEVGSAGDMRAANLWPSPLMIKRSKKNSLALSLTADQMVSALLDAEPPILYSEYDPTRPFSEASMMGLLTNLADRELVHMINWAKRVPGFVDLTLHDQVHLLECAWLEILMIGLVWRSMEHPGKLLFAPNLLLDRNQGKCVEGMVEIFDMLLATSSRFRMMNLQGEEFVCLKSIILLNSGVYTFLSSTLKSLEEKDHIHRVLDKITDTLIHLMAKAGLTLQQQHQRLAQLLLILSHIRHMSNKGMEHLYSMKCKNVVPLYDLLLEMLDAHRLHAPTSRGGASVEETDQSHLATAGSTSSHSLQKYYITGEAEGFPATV

CCCCN(CCO)CCO
inactive: [1] | [2] | [3]

c1ccc(OCCOc2ccccc2)cc1
inactive: [1] | [2] | [3]

OC[C@H]1O[C@@H](O[C@H]2[C@H](O)[C@@H](O)[C@H](O)O[C@@H]2CO)[C@H](O)[C@@H](O)[C@H]1O
inactive: [4] | [5] | [6] | [7] | [8]

CC(C)CCCC(C)(C)O
inactive: [1] | [2] | [3]

CC(=O)CC(=O)N(C)C
inactive: [4] | [5] | [6] | [7] | [8]

CC(=O)c1ccc2ccccc2c1
active: [4] 74.9 µM
inactive: [5] | [6] | [8]

CCCC1CCC(=O)CC1
inactive: [4] | [6] | [8]

CCCO
inactive: [4] | [6] | [8]

N#CCCNCCC#N
inactive: [9] | [10] | [11] | [12] | [13] | [14] | [15] | [16] | [17]

[Na+]
inactive: [4] | [6] | [8]

CCC(C)COC(=O)CC(C)C (stereo unspecified)
inactive: [4] | [5] | [6] | [8]

CCCCCCCCOC(=O)c1ccc(O)cc1
active: [6] 39.7 µM | [8] 36.3 µM
inactive: [4]

CC(=O)Oc1c(C)c(C)c2c(c1C)CC[C@@](C)(CCC[C@H](C)CCC[C@H](C)CCCC(C)C)O2
inactive: [4] | [5] | [6] | [8]

CC(=O)C1=C(C)[C@@H]2C[C@@]3(C1)[C@H](C)CC[C@H]3C2(C)C
active: [4] 0.000204 µM | [6] 0.000263 µM | [8] 0.000848 µM
inactive: [5]
